Experimental data published in PubChem BioAssay AID1159580 (chemical genetic matrix, 2015).
Several values for one entry are separate records, joined by “and”; a condition that tells them apart may be missing. Equal values may be shown once. Hit rate of the full screen: of about 5,500 compounds, about 2,000 (36%) were called active. Roughly 18% stayed inconclusive and do not appear here. Cut-off read from the data, not from the text of the source: active = normalized growth mostly below about 0.91 (no sharp cut-off); inconclusive = no clear call, values can overlap the other calls; inactive = mostly above about 0.92. The list shows a part of the results.

Experiment: chemical genetic growth profiling, strain panel (AID 1159580);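 note: tested at 20 µM; growth read once vehicle control cultures reached saturation at 30 °C; 1 = growth at the plate median or of vehicle wells; lower values mean less growth of the strain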
Settings: S. cerevisiae deletion strains, growth OD

Measured: normalized growth

O=c1[nH]c2cc(Cl)c(Cl)cc2[nH]c1=O
inactive: locus YAL013W, strain DEP1, active compounds read low 1 and 0.993 | locus YAL021C, strain ccr4, active compounds read low 1.03 | locus YAL026C, strain drs2, active compounds read low 0.993 | locus YAL030W, strain snc1, active compounds read low 0.989 | locus YAL040C, strain CLN3, active compounds read low 1.11 | locus YBL061C, strain skt5, active compounds read low 0.982 | locus YBR009C, strain hhf1, active compounds read low 0.988 | locus YBR021W, strain FUR4, active compounds read low 1 | locus YBR023C, strain chs3, active compounds read low 1 | locus YBR171W, strain sec66, active compounds read low 0.98 | locus YBR229C, strain ROT2, active compounds read low 1.01 | locus YBR231C, strain swc5, active compounds read low 0.979 | locus YBR279W, strain paf1, active compounds read low 0.985 | locus YCL011C, strain gbp2, active compounds read low 0.984 | locus YCL016C, strain dcc1, active compounds read low 0.997 | locus YCL029C, strain bik1, active compounds read low 1.04 | locus YCL061C, strain MRC1 (second series), active compounds read low 1.01 | locus YCL069W, strain vba3, active compounds read low 0.999 | locus YCR088W, strain abp1, active compounds read low 0.997 | locus YDL005C, strain med2, active compounds read low 0.982 | locus YDL035C, strain GPR1, active compounds read low 1.01 | locus YDL040C, strain nat1, active compounds read low 0.994 | locus YDL074C, strain BRE1, active compounds read low 1.03 | locus YDL101C, strain DUN1, active compounds read low 1.02 | locus YDL134C, strain PPH21, active compounds read low 1.01 | locus YDL185W, strain tfp1, active compounds read low 1.02 | locus YDL192W, strain arf1, active compounds read low 1.02 | locus YDR001C, strain nth1, active compounds read low 1 | locus YDR069C, strain doa4, active compounds read low 0.969 | locus YDR101C, strain arx1, active compounds read low 1.03 | locus YDR137W, strain rgp1, active compounds read low 0.994 | locus YDR150W, strain NUM1, active compounds read low 1.01 | locus YDR159W, strain sac3, active compounds read low 0.901 | locus YDR162C, strain NBP2, active compounds read low 1.01 | locus YDR195W, strain ref2 1 | locus YDR297W, strain sur2, active compounds read low 0.99 | locus YDR318W, strain mcm21, active compounds read low 1.02 | locus YDR334W, strain swr1, active compounds read low 0.994 | locus YDR335W, strain msn5, active compounds read low 1 | locus YDR363W, strain ESC2, active compounds read low 0.968 | locus YDR388W, active compounds read low 1.02 | locus YDR392W, strain spt3, active compounds read low 0.92 | locus YDR502C, strain sam2, active compounds read low 1.03 | locus YEL003W, strain gim4, active compounds read low 0.993 | locus YEL037C, strain rad23, active compounds read low 1 | locus YEL061C, strain CIN8 (second series), active compounds read low 1.01 | locus YEL061C, strain CIN8, active compounds read low 1.01 | locus YER002W, strain NOP16, active compounds read low 0.997 | locus YER015W, strain faa2, active compounds read low 0.995 | locus YER016W, strain bim1, active compounds read low 0.992 | locus YER110C, active compounds read low 1.04 | locus YER111C, strain swi4, active compounds read low 0.991 | locus YER155C, strain BEM2 (second series), active compounds read low 0.967 | locus YER155C, strain BEM2, active compounds read low 1 | locus YER167W, strain BCK2, active compounds read low 1.02 | locus YFR010W, strain ubp6, active compounds read low 0.985 | locus YGL078C, strain dbp3, active compounds read low 1.03 | locus YGL086W, strain mad1, active compounds read low 1.01 | locus YGL167C, strain pmr1, active compounds read low 0.999 | locus YGL173C, strain kem1, active compounds read low 0.984 | locus YGL227W, strain vid30, active compounds read low 0.986 | locus YGL240W, strain doc1, active compounds read low 0.966 | locus YGL248W, strain PDE1, active compounds read low 1.01 | locus YGL253W, strain hxk2, active compounds read low 0.975 | locus YGR078C, strain PAC10, active compounds read low 1.02 and 1.04 | locus YGR135W, strain pre9, active compounds read low 1.02 | locus YGR229C, strain SMI1, active compounds read low 1.01 | locus YGR252W, strain gcn5, active compounds read low 1.01 | locus YHR013C, strain ard1, active compounds read low 0.988 | locus YHR027C, strain rpn1, active compounds read low 0.986 | locus YHR030C, strain SLT2, active compounds read low 1.01 | locus YHR079C, strain IRE1 (second series), active compounds read low 1.02 | locus YHR094C, strain hxt1, active compounds read low 1.01 | locus YHR129C, strain ARP1, active compounds read low 1.01 | locus YHR142W, strain chs7, active compounds read low 1.01 | locus YHR200W, strain rpn10, active compounds read low 1.02 | locus YIL066C, strain RNR3, active compounds read low 1.01 | locus YIL073C, strain SPO22, active compounds read low 1.1 | locus YIL125W, strain kgd1, active compounds read low 1.02 | locus YIR030C, strain dcg1, active compounds read low 1.04 | locus YJL092W, strain hpr5, active compounds read low 0.997 | locus YJL095W, strain BCK1 (second series), active compounds read low 1.02 | locus YJL095W, strain BCK1, active compounds read low 1.02 | locus YJL115W, strain asf1, active compounds read low 1 | locus YJL129C, strain trk1, active compounds read low 0.95 | locus YJL134W, strain LCB3, active compounds read low 1.01 | locus YJL154C, strain vps35, active compounds read low 0.999 | locus YJL164C, strain tpk1, active compounds read low 0.998 | locus YJL166W, strain qcr8, active compounds read low 0.989 | locus YJL168C, strain set2, active compounds read low 1.02 | locus YJL187C, strain SWE1 (second series), active compounds read low 1.01 | locus YJR043C, strain POL32, active compounds read low 1.01
